PubChem BioAssay (NCATS)
Where “and” joins values, the source holds several entries; their conditions need not be identical. Equal values may be shown once. Values without a mark were called inactive. Records with an inconclusive call do not appear. Where a call stands in place of a potency, no number is given. Calls of active or inactive are those of the source. Unless noted, the call rests on the fitted dose curve; in most records, active means well fitted curve in the direction sought with a large enough effect; inconclusive means small, poorly fitted or top-dose-only effect, or another doubt; inactive means no such curve, though single readings can be large; an effect the other way counts as inactive or inconclusive.

Key:
[1] = biological target: 3',5'-cyclic-AMP phosphodiesterase 4B (Homo sapiens) (UniProt Q07343); test: qHTS Assay for Inhibitors of PDE-IV (AID 607; active means well fitted activation curve with a large enough effect in the main read-out, with a control signal flat, not every such curve was filed as active)
In short: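 ACTOne HEK293 cells carry a modified cAMP-gated CNG channel and express endogenous PDE4; plated 1000 cells/well, compounds up to 22.9 uM final. Membrane-potential dye fluorescence (ex 535/em 590) was read; parental cells received 10 uM forskolin + 100 uM RO 20-1724.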

[2] = biological target: Cytochrome P450 2D6 (Homo sapiens) (UniProt P10635); test: qHTS Assay for Inhibitors and Substrates of Cytochrome P450 2D6 (AID 891); further: nearly all actives have a fitted effect of over 60% in size; further: potency means the concentration at half of the fitted maximal effect;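 on activity change, negative = inhibition: luciferin methyl ether substrate demethylated by CYP2D6 with NADPH regeneration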
In short: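 Human CYP2D6 (5 nM) with 30 uM Luciferin-ME EGE (at Km) in 100 mM KPO4, compound preincubated 10 min, then NADPH regeneration system for 60 min at room temperature. Luciferin read by luminescence; normalized to 1.43 uM quinidine.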

[3] = biological target: Guanine nucleotide-binding protein G(i) subunit alpha-1 (Homo sapiens) (UniProt P63096); test: qHTS Assay for Inhibitors of RGS12 GoLoco Motif Activity (Green Fluorophore) (AID 879);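 further: negative values mean loss of peptide binding seen as reduced polarization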
In short: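 Fluorescence polarization assay: 50 nM Gαi1 with 10 nM FITC-labeled RGS12 GoLoco peptide in 10 mM Tris pH 7.5, 150 mM NaCl, 0.1 mM GDP, 0.05% NP40, 10 min at room temperature with compound.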

[4] = Cellular Toxicity (caspase-3) HepG2 (AID 654);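 further: cells exposed to compound for 16 hours before reading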
In short: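 qHTS, HepG2, 1500 cells/well, complete medium; cpd 16 h 37 °C; Caspase-Glo 3/7, 20 min RT; lum. Norm: DMSO vs 100 uM tamoxifen; AC50 Hill fit.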

[5] = Cellular Toxicity (caspase-3) Jurkat (AID 655); conditions: Jurkat caspase-3 activation, luminescence; caspase-3 activation: at 92.2 µM (top of the series), DMSO = 0%, tamoxifen = 100%;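 further: cells exposed to compound for 16 h at 37 °C before reading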
In short: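 Luminescent Caspase-Glo 3/7 read-out (20 min, room temperature) after 16 h compound treatment at 37 C of 5000 Jurkat cells per well. AC50 derived by Hill-equation fitting, scaled between DMSO basal and 100 uM tamoxifen stimulation.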

[6] = Cellular Toxicity (caspase-3) HUV-EC-C (AID 656)
In short: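 Luminescent Caspase-Glo 3/7 readout after 16 h, 37 °C compound exposure of HUV-EC-C endothelial cells, 1000 per well, complete medium. AC50 derived by Hill fitting, with DMSO as baseline and 100 uM tamoxifen as full activation.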

[7] = Cellular Toxicity (caspase-3) SHSY5Y (AID 657)
In short: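 Luminescent Caspase-Glo 3/7 read-out, 1 hr room temperature, follows 16 hours of compound treatment of SH-SY5Y cells at 37 °C. Normalization: DMSO basal, 10 uM staurosporine as 100%; AC50 values from Hill-equation concentration-response fits.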

[8] = Cellular Toxicity (caspase-3) BJ (AID 658)
In short: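 BJ human foreskin fibroblasts, 1000 cells/well, treated 16 hours at 37 °C in complete medium; caspase 3/7 activity by Caspase-Glo luminescence after 1 hr at room temperature. Normalized to DMSO and 10 uM staurosporine; AC50 from Hill fits.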

[9] = Cellular Toxicity (caspase-3) MRC-5 (AID 659)
In short: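 MRC-5 human normal lung fibroblasts, 1500 cells/well, treated 16 h at 37 °C in complete medium. Caspase 3/7 measured by Caspase-Glo luminescence after 1 h at room temperature. Normalized to DMSO and 10 uM staurosporine; AC50 from Hill fit.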

[10] = Cellular Toxicity (caspase-3) Mesangial (AID 660);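 further: combined caspase 3 and 7 activity read by Caspase-Glo luminescence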
In short: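 Concentration-response qHTS: compound-induced rise in caspase 3/7 luminescence in human mesangial cells after 16 h, normalized to DMSO and 100 uM tamoxifen controls.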

[11] = Cellular Toxicity (caspase-3) SK-N-SH (AID 661)
In short: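 Caspase 3/7 activation is measured as a luminescence increase from aminoluciferin released by substrate cleavage in SK-N-SH cells after 16 hr compound treatment; values are AC50 from concentration-response curves.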

[12] = Cellular Toxicity (caspase-3) H-4-II-E (AID 663);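 further: cells exposed to compound for 16 hr before readout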
In short: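 Rat hepatoma H-4-II-E cells (1500/well) plated 5 hr, then exposed to compound titrations for 16 hr at 37 °C. Caspase-Glo 3/7 luminescence read after 20 min at RT; data normalized to DMSO and 100 uM tamoxifen, AC50 from Hill fits.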

[13] = Cellular Toxicity (caspase-3) Hek293 (AID 664);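 further: cells exposed to compound for 16 h at 37 °C before readout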
In short: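 Activation of caspase-3/7 is measured as increased luminescence from cleaved peptide-aminoluciferin substrate in HEK293 cells treated 16 hours at 37 °C. AC50 values come from Hill-equation fits of concentration-response data.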

[14] = Cellular Toxicity (caspase-3) N2a (AID 665);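 further: compound exposure lasted 16 h at 37 °C before readout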
In short: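 Plated mouse neuroblastoma N2a cells received titrated compounds for 16 h in complete medium. Caspase activity was then detected with a peptide-aminoluciferin luminescent reagent.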

[15] = Cellular Toxicity (caspase-3) NIH 3T3 (AID 666);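 further: caspase signal read after 16 h compound exposure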
In short: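 Concentration-response qHTS in NIH 3T3 mouse fibroblasts scores caspase-3/7 activation as rising luminescence after 16 hr compound exposure. Signals are scaled between DMSO-only and 100 uM tamoxifen.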

[16] = Cellular Toxicity (caspase-3) Renal Proximal Tubule (AID 667);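 further: cells exposed to compound for 16 hours at 37 °C before detection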
In short: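 Caspase 3/7 activation measured by luminescent aminoluciferin release in primary rat proximal tubule cells after 16 hr compound exposure at 37 °C. AC50 from Hill-fitted concentration-response, scaled between DMSO and 10 uM staurosporine.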

[17] = biological target: Cytochrome P450 2C9 (Homo sapiens) (UniProt P11712); test: qHTS Assay for Inhibitors and Substrates of Cytochrome P450 2C9 (AID 883); further: nearly all actives have a fitted effect of over 60% in size
In short: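 Signal: luciferase luminescence reporting luciferin produced by CYP2C9. Conditions: 10nM enzyme, Luciferin-H 100uM at KM, 25mM KPO4, 37C, 60 min NADPH-driven reaction. Reference: 57uM sulphaphenazole as 100% inhibition.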

[18] = biological target: Cytochrome P450 2C19 (Homo sapiens) (UniProt P33261); test: qHTS Assay for Inhibitors and Substrates of Cytochrome P450 2C19 (AID 899); further: nearly all actives have a fitted effect of over 60% in size
In short: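 Signal comes from luciferase acting on luciferin released by CYP2C19-mediated hydroxylation of Luciferin-H EGE, 10uM (KM). Assay mix: 5nM enzyme, 50mM KPO4; 60 min at 37C with NADPH regeneration. Data normalized against 57uM ketoconazole.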

[19] = biological target: Cytochrome P450 3A4 (Homo sapiens) (UniProt P08684); test: qHTS Assay for Inhibitors and Substrates of Cytochrome P450 3A4 (AID 884); further: nearly all actives have a fitted effect of over 50% in size
In short: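 20 nM human CYP3A4 with 25 uM Luciferin-PPXE (at KM) in 200 mM KPO4, preincubated 10 min with compound; NADPH regeneration started a 60 min RT reaction. Luciferin detected by luminescence, normalized to 57 uM ketoconazole as full inhibition.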

[20] = biological target: Cytochrome P450 3A4 (Homo sapiens) (UniProt P08684); test: qHTS Assay for Activators of Cytochrome P450 3A4 (AID 885); further: nearly all actives have a fitted effect of over 65% in size
In short: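 20nM CYP3A4 + 25uM Luciferin-PPXE (=KM), 200mM KPO4; cpd 10 min RT; NADPH regen, 60 min RT; stop w/ detection buffer, 20 min; luminescence. Normalized to 57 uM ketoconazole.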

Sequence of Cytochrome P450 2C19 (Homo sapiens) (P33261 whole entry, looked up): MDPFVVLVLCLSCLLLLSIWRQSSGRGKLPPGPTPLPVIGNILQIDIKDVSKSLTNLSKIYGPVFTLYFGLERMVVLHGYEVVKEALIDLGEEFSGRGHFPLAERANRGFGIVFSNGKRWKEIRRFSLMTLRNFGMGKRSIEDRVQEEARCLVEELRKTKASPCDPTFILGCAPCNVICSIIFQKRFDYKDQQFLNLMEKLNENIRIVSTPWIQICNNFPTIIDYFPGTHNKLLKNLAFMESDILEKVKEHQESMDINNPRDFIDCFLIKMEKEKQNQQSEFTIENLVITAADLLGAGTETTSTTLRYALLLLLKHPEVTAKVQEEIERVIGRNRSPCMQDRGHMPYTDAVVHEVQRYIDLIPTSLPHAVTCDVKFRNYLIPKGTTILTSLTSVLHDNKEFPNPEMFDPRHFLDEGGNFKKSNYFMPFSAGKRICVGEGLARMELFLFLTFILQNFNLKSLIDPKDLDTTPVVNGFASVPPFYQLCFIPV
Sequence of Cytochrome P450 3A4 (Homo sapiens) (P08684 whole entry, looked up): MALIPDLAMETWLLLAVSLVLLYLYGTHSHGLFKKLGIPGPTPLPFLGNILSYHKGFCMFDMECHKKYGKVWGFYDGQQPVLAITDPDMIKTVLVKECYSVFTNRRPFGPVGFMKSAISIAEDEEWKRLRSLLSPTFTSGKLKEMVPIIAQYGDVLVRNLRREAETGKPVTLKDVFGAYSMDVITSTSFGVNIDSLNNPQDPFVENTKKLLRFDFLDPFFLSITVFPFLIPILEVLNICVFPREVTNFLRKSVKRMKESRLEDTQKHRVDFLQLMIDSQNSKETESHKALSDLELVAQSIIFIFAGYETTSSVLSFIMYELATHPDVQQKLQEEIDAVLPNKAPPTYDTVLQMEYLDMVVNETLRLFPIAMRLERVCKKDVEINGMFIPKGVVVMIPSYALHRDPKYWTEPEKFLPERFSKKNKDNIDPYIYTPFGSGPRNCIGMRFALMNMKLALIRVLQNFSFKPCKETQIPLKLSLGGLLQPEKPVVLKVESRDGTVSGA
Sequence of Cytochrome P450 2D6 (Homo sapiens) (P10635 whole entry, looked up): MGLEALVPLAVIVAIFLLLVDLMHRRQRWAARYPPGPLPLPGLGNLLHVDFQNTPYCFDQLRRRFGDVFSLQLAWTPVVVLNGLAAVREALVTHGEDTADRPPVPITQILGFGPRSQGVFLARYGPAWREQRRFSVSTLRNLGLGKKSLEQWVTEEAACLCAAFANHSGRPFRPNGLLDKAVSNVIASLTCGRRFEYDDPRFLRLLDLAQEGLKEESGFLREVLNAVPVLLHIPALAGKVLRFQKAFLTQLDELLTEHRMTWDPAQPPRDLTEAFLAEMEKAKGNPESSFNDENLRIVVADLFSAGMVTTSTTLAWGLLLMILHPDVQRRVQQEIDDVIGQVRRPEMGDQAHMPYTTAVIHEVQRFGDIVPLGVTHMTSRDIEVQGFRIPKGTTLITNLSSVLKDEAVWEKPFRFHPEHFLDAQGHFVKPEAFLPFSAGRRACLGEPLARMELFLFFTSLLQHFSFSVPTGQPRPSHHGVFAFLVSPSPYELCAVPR
Sequence of Cytochrome P450 2C9 (Homo sapiens) (P11712 whole entry, looked up): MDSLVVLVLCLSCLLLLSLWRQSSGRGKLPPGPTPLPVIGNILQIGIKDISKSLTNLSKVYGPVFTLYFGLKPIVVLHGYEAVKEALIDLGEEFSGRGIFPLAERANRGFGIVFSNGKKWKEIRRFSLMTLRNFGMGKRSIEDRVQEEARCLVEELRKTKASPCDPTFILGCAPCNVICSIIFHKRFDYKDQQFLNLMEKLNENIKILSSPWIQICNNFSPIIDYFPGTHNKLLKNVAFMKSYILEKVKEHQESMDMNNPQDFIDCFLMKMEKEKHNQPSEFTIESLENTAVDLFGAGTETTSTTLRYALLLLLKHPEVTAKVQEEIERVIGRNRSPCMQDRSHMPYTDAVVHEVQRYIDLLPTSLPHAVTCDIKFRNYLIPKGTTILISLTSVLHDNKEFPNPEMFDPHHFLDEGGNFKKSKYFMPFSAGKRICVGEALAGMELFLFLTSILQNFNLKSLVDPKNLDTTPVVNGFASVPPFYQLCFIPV
Sequence of Guanine nucleotide-binding protein G(i) subunit alpha-1 (Homo sapiens) (P63096 whole entry, looked up): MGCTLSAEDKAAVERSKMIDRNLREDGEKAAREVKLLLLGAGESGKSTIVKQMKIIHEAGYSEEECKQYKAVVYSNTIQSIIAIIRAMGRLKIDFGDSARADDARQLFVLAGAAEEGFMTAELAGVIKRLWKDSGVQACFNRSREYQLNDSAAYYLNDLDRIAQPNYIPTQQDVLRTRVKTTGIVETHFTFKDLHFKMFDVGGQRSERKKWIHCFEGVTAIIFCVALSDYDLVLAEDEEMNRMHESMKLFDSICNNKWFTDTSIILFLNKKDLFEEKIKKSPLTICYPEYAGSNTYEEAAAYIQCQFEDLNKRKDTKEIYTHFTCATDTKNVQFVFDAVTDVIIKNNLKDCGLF
Sequence of 3',5'-cyclic-AMP phosphodiesterase 4B (Homo sapiens) (Q07343 whole entry, looked up): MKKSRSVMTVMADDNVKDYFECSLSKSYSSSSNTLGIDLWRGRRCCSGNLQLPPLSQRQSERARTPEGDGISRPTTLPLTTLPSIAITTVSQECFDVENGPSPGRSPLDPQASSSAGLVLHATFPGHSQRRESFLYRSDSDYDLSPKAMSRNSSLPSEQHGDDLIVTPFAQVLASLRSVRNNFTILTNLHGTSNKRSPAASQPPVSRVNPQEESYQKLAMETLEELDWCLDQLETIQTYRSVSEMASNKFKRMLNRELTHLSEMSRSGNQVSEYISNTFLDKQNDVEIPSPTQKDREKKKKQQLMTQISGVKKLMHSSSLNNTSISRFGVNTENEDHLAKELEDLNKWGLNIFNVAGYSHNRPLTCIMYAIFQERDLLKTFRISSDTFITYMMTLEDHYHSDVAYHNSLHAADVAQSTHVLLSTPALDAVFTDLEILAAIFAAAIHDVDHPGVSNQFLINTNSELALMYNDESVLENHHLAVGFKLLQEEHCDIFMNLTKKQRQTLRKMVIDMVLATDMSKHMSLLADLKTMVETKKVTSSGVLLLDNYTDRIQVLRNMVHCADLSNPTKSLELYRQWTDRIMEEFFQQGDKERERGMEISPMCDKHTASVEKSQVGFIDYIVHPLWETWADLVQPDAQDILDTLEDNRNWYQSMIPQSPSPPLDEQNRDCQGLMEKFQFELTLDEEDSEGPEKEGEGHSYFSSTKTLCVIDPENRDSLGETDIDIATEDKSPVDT

With Cc1cc(C(=O)NNCc2ccccc2)no1 the outcome [1] was “inactive”.
For CN(C)CCCN1c2ccccc2C(C)(C)c2ccccc21, the outcome [1] was “inactive” and the Potency [2] was 3980 nM (active).
For O=C1CSC2(CCN(CCCN3c4ccccc4Sc4ccc(Cl)cc43)CC2)N1, the outcome [1] was “inactive” and the Potency [2] was 631 nM (active).
With CC[N+](C)(C)Cc1ccccc1Br the outcome [1] was “inactive” and the outcome [3] was “inactive”.
With CC(C)N=c1cc2n(-c3ccc(Cl)cc3)c3ccccc3nc-2cc1Nc1ccc(Cl)cc1 the outcome [1] was “inactive” and the Potency [2] was 2510 nM (active).
In the case of O=C(O)CCC(=O)C(=O)O, the outcome [1] is reported as “inactive”, the outcome [4] is reported as “inactive” and the caspase-3 activation [5] is reported as 0.778%. For the same compound, the outcome [6] was “inactive”, the outcome [7] was “inactive” and the outcome [8] was “inactive”. For the same compound, the outcome [9] was “inactive”, the outcome [10] was “inactive” and the outcome [11] was “inactive”. The outcome [12] was “inactive”, the outcome [13] was “inactive” and the outcome [14] was “inactive”. The outcome [15] was “inactive”, the outcome [16] was “inactive” and the outcome [17] was “inactive”. For the same compound, the activity change, negative = inhibition [2] was 16.8% [at 11.4 µM] and the outcome [18] was “inactive”.
In the case of CC1=C2[C@@H]([C@H](C)CC[C@H]2/C=C(\C)C(=O)O)[C@H](O)C1, the outcome [4] is reported as “inactive”, the caspase-3 activation [5] is reported as 0.468% and the outcome [6] is reported as “inactive”. The outcome [7] was “inactive”, the outcome [8] was “inactive” and the outcome [9] was “inactive”. For the same compound, the outcome [10] was “inactive”, the outcome [11] was “inactive” and the outcome [12] was “inactive”. The outcome [13] was “inactive”, the outcome [14] was “inactive” and the outcome [15] was “inactive”. The outcome [16] was “inactive” and the Potency [19] was “inactive”.
With COc1ccc(CCNC[C@H](O)c2ccc(O)cc2)cc1OC the outcome [1] was “inactive”, the outcome [3] was “inactive” and the outcome [20] was “inactive”.
In the case of CCCCCCCC/C=C\CCCCCCCC(=O)O, the outcome [4] is reported as “inactive”, the caspase-3 activation [5] is reported as 1.62% and the outcome [6] is reported as “inactive”. The outcome [7] was “inactive”, the outcome [8] was “inactive” and the outcome [9] was “inactive”. The outcome [10] was “inactive”, the outcome [11] was “inactive” and the outcome [12] was “inactive”. The outcome [13] was “inactive”, the outcome [14] was “inactive” and the outcome [15] was “inactive”. The outcome [16] was “inactive” and the Potency [19] was “inactive”.
In the case of Nc1c(Br)cc(Br)cc1CNC1CCC(O)CC1 (configuration not stated), the outcome [1] is reported as “inactive”.
With Nc1ccn([C@H]2CS[C@@H](CO)O2)c(=O)n1 the outcome [4] was “inactive”, the caspase-3 activation [5] was -0.771% and the outcome [6] was “inactive”. The outcome [7] was “inactive”, the outcome [8] was “inactive” and the outcome [9] was “inactive”. For the same compound, the outcome [10] was “inactive”, the outcome [11] was “inactive” and the outcome [12] was “inactive”. The outcome [13] was “inactive”, the outcome [14] was “inactive” and the outcome [15] was “inactive”. For the same compound, the outcome [16] was “inactive” and the Potency [19] was “inactive”.
For CCOc1ccc2c(c1)C(C)=CC(C)(C)N2, the outcome [1] was “inactive”, the outcome [4] was “inactive” and the caspase-3 activation [5] was 15.7%. For the same compound, the outcome [6] was “inactive”, the outcome [7] was “inactive” and the outcome [8] was “inactive”. For the same compound, the outcome [9] was “inactive”, the outcome [10] was “inactive” and the outcome [11] was “inactive”. The outcome [12] was “inactive”, the outcome [13] was “inactive” and the outcome [14] was “inactive”. The outcome [15] was “inactive”, the outcome [16] was “inactive” and the outcome [20] was “inactive”.
In the case of CN=C(NC#N)Nc1ccc(C2=NNC(=O)C[C@@H]2C)cc1, the outcome [1] is reported as “inactive”, the outcome [3] is reported as “inactive” and the outcome [17] is reported as “inactive”. For the same compound, the Potency [2] was “inactive” and the outcome [18] was “inactive”.
In the case of CC1(C)S[C@@H]2[C@H](NC(=O)[C@@H](NC(=O)N3CCNC3=O)c3ccccc3)C(=O)N2[C@H]1C(=O)O, the outcome [1] is reported as “inactive”.
For CC(C)(C)C(=O)OCOC(=O)[C@@H]1N2C(=O)[C@@H](N=CN3CCCCCC3)[C@H]2SC1(C)C, the outcome [1] was “inactive”.
With O=C(O)CC/C=C\CC[C@H]1[C@@H](N2CCCCC2)[C@@H](O)C[C@@H]1OCc1ccc(-c2ccccc2)cc1 the outcome [1] was “inactive”.
With CC(C)=O the outcome [4] was “inactive”, the caspase-3 activation [5] was -1.17% and the outcome [6] was “inactive”. For the same compound, the outcome [7] was “inactive”, the outcome [8] was “inactive” and the outcome [9] was “inactive”. The outcome [10] was “inactive”, the outcome [11] was “inactive” and the outcome [12] was “inactive”. For the same compound, the outcome [13] was “inactive”, the outcome [14] was “inactive” and the outcome [15] was “inactive”. For the same compound, the outcome [16] was “inactive”.
In the case of CC1(C)S[C@@H]2[C@H](NC(=O)Cc3ccccc3)C(=O)N2[C@H]1C(=O)O, the outcome [1] is reported as “inactive”.
With Cc1ccccc1 the outcome [4] was “inactive”, the caspase-3 activation [5] was -1.43% and -0.873% and the outcome [6] was “inactive”. The outcome [7] was “inactive”, the outcome [8] was “inactive” and the outcome [9] was “inactive”. For the same compound, the outcome [10] was “inactive”, the outcome [11] was “inactive” and the outcome [12] was “inactive”. For the same compound, the outcome [13] was “inactive”, the outcome [14] was “inactive” and the outcome [15] was “inactive”. The outcome [16] was “inactive” and the Potency [19] was “inactive”.
For COC(=O)C1=C(C)NC(C)=C(C(=O)OCCCN2CCC(c3ccccc3)(c3ccccc3)CC2)[C@H]1c1cccc([N+](=O)[O-])c1, the outcome [1] was “inactive”.
For Cc1c(C)c2c(c(C)c1O)CC[C@@](C)(CCC[C@@H](C)CCC[C@@H](C)CCCC(C)C)O2, the outcome [1] was “inactive”, the outcome [17] was “inactive” and the outcome [18] was “inactive”.
